Binding signal data for 48 sequences are collected here from PMC7819943, “Rice protein-binding microarrays: a tool to detect cis-acting elements near promoter regions in rice”.

The full ranking holds about 35,000 sequences; the median of “fluorescence intensity (a.u.)” is about 10,000, and the highest 2% start at about 52,000. The list comes from a sample in which the highest values are over-represented; it also holds similar and randomly drawn sequences.

The target of this experiment is T1, OsWOX13 (Oryza sativa, UniProt Q5QMM3 1-267).
T1 sequence: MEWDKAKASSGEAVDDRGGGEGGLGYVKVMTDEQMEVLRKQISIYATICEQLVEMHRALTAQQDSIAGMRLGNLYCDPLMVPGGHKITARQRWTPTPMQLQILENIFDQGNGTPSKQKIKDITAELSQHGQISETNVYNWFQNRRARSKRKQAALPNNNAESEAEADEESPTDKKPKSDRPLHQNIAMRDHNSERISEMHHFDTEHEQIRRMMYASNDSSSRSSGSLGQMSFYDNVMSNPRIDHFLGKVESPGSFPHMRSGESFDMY
Description: protein-binding microarray (RPBM); PBS, 2% BSA, 51.3 ng/ul salmon testes DNA, 50 uM zinc acetate, 200 nM TF, 25 C, 1 h; high values mean tight binding. The conditions noted are these: protein: recombinant; tags: N-terminal polyhistidine and DsRed monomer fusion (pET32a); label: CyDye5-dUTP incorporated in the synthesized complementary strand; 3' TTTTT single-stranded linker to array surface; dsDNA, one strand shown. The method in brief: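 In PBS with 2% BSA, salmon testes DNA and 50 µM zinc acetate, 200 nM protein was incubated on a custom Agilent array at 25 °C for 1 h and then washed off. The array had been made double-stranded by primer extension with Cy5-dUTP and blocked with 2% BSA. The proteins were transcription factors fused N-terminally to polyhistidine and DsRed, expressed in E. coli BL21-CodonPlus and purified on Ni–NTA. The binding signal is per-feature fluorescence intensity (arbitrary units) from an Axon 4000B scanner.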
As for “TAGGCCCACTAATTAGGCCCATCCAACACGCCGTCCGACGCGGAGTCACCTAGTGCAG”, the binding signal was 4020 fluorescence intensity (a.u.).
Next, “ATAATATTTAATATTTAATTAATTATGTGCTAATAAATCGCGGAGTCACCTAGTGCAG”: 14300 fluorescence intensity (a.u.); “ATGATGAGATTGAGGTTGATATAGATAGCTTTGATGTTGACGGAGTCACCTAGTGCAG”: 23200 fluorescence intensity (a.u.); “AGTCACTTGATTTGCTTTATCATAGAGCTTGATGAGATCCCGGAGTCACCTAGTGCAG”: 24900 fluorescence intensity (a.u.).
Next, “AGTAATTTACTTGCTAGCTTGCAACTATTTCTTAGTACATCGGAGTCACCTAGTGCAG”: 3460 fluorescence intensity (a.u.).
“CATCATGATTTGATGATGGATTAATTATGCTTAATAAATTCGGAGTCACCTAGTGCAG”: the binding signal was 55300 fluorescence intensity (a.u.).
As to “TTAACTGATTGATGCTCAAGTGGATTGATCGATTTTGTTGCGGAGTCACCTAGTGCAG”, the binding signal is 65500 fluorescence intensity (a.u.).
Next, “TAAATTGTACATGATATATGTCAAGTGTCAACGTCTGATTCGGAGTCACCTAGTGCAG”: 5030 fluorescence intensity (a.u.); “TTGTATGAATGAGCTATTAGATTGGCTATAGATGAATTGGCGGAGTCACCTAGTGCAG”: 8950 fluorescence intensity (a.u.); “AGATGATTGATTTTCAGGTGATGAACAGGGTTACTGTTTTCGGAGTCACCTAGTGCAG”: 63000 fluorescence intensity (a.u.).
Regarding “GCCCTTGATTTCTGACTAGATTTGTGTTATTCTACTTACACGGAGTCACCTAGTGCAG”, the binding signal was 27200 fluorescence intensity (a.u.).
In the case of “CGGATCCCATTCAATCATTCATTCATGTCGGATTGATGCCCGGAGTCACCTAGTGCAG”, the binding signal was 11800 fluorescence intensity (a.u.).
The figure for “CTCCTAATTTAGTCACTTATGGAGCTCTGATAGCTGGATGCGGAGTCACCTAGTGCAG” is 14200 fluorescence intensity (a.u.); for “TTTTAGTAAATTAATAAATATTTATTTTGTTATTTAATACCGGAGTCACCTAGTGCAG” it is 13200 fluorescence intensity (a.u.).
As to “CACAGAATCCTTAATTAATTATATACATATATTGATCATGCGGAGTCACCTAGTGCAG”, the binding signal is 16200 fluorescence intensity (a.u.).
For “TTGTATAAATGAGCTATCAGATTGGCTATAGATAAATTGGCGGAGTCACCTAGTGCAG”, the binding signal was 12000 fluorescence intensity (a.u.).
Next, “CAACAGGATTGGAAGTGATCAGAGACAGGCAATGAAATCCCGGAGTCACCTAGTGCAG”: 8460 fluorescence intensity (a.u.); “CCTAATTACTCCATGATTTGATAATATGACGCTACAGTAACGGAGTCACCTAGTGCAG”: 25000 fluorescence intensity (a.u.); “ATGAATTGTTAATTTTGCAAGCTGAACTTCTCATGTTTGGCGGAGTCACCTAGTGCAG”: 11100 fluorescence intensity (a.u.).
The figure for “AAAATAACTAATTGCACAGATTGTGACTAATTTGCGAGACCGGAGTCACCTAGTGCAG” is 34900 fluorescence intensity (a.u.).
The figure for “TATAAAATTGATGGTTGGAATTATAAATATTTCGATTGAACGGAGTCACCTAGTGCAG” is 9830 fluorescence intensity (a.u.); for “TATGAATGACATATAAACAGATAATCGTGTTCACCGAATGCGGAGTCACCTAGTGCAG” it is 20900 fluorescence intensity (a.u.); for “TAAACATCTGATTAGCTAAAAGTGTTTAATTAGATTTCCACGGAGTCACCTAGTGCAG” it is 21800 fluorescence intensity (a.u.).
Turning to “TGGGCAGCAGCTTGATTTGATTGCTTCATTTATCAAGTTGCGGAGTCACCTAGTGCAG”, the binding signal was 13600 fluorescence intensity (a.u.).
With “CACCAATTTGATTGTTTTATTATTTTAAATCTTCAGTACTCGGAGTCACCTAGTGCAG”, the binding signal was 14200 fluorescence intensity (a.u.).
The figure for “ATCTGTGTAGTCAATTATATTCTCCCTGGGGCCAAACGAACGGAGTCACCTAGTGCAG” is 4100 fluorescence intensity (a.u.); for “CTTGATTTATTATTTACCATGTTAGAAATGTTTATTTATACGGAGTCACCTAGTGCAG” it is 29600 fluorescence intensity (a.u.).
With “TCGGTCTGCAAACAAATTGATTGATTTGTTTTCCTTTTGCCGGAGTCACCTAGTGCAG”, the binding signal is 47100 fluorescence intensity (a.u.).
The figure for “CATCAACATATAATTGATTAAATATTAATTATAACAAACTCGGAGTCACCTAGTGCAG” is 45700 fluorescence intensity (a.u.).
Consider “TATTAAATTGGCTATAGGTGATTTGGAGCTAATAGTTAGCCGGAGTCACCTAGTGCAG”, for which the binding signal is 24000 fluorescence intensity (a.u.).
The figure for “TTGTTAATTACCTTGTTTAATTAATTTCGCTAGCTTAGATCGGAGTCACCTAGTGCAG” is 44700 fluorescence intensity (a.u.); for “TGCCACACAAATTTTGCAAAATTTGTGATATGCCACCTGACGGAGTCACCTAGTGCAG” it is 6080 fluorescence intensity (a.u.); for “ACTGTGACACATGATGAACTGTTTATTTTGCATGATCTATCGGAGTCACCTAGTGCAG” it is 5480 fluorescence intensity (a.u.).
On to “CTGATGTGATTACGTCTATCCAGTATAATCCCTCTGGTTTCGGAGTCACCTAGTGCAG”, for which the binding signal is 31700 fluorescence intensity (a.u.).
For the sequence “TCCTTGCTAACAAATCAACCAATTTGTCCATTCCCTATGTCGGAGTCACCTAGTGCAG”, the binding signal was 3440 fluorescence intensity (a.u.).
The figure for “ATAGCTATATCAATCTAGAATTGGATTAGATATATCTCGACGGAGTCACCTAGTGCAG” is 6040 fluorescence intensity (a.u.).
As for “AATACAATTAATTACAGTTAATTAAATGATAGAAAGAGTTCGGAGTCACCTAGTGCAG”, the binding signal was 55400 fluorescence intensity (a.u.).
The figure for “ACGTTTAATTACGGGAAACCGGCTAAAACCCACCACACATCGGAGTCACCTAGTGCAG” is 6640 fluorescence intensity (a.u.); for “TGGCCGGTGATTTACCGTACTAGTGATGTATGCGTGCAAACGGAGTCACCTAGTGCAG” it is 3650 fluorescence intensity (a.u.); for “ATAATTAGACTTCTTGTTGCCTTCACCTATTTTAACACATCGGAGTCACCTAGTGCAG” it is 13000 fluorescence intensity (a.u.).
With “CCGTTGGATTGGAATCGGAGGGCCTACAATGACTGAGTGCCGGAGTCACCTAGTGCAG”, the binding signal is 5860 fluorescence intensity (a.u.).
Consider “CTTCTTGATTGATTTATACTAACTGCGCACACACTTTATTCGGAGTCACCTAGTGCAG”, for which the binding signal was 55200 fluorescence intensity (a.u.).
Next, “ATGATTGATTTGGGTAACATACCAAACACCAAACAGTTCACGGAGTCACCTAGTGCAG”: 56600 fluorescence intensity (a.u.); “AGAATAATTATTTAAGTTAAGGTGTGTCACACCCCAATCCCGGAGTCACCTAGTGCAG”: 25100 fluorescence intensity (a.u.); “AATTTGATTGATTTTACTCTCGAGCCAATTGAGATGTCTGCGGAGTCACCTAGTGCAG”: 64800 fluorescence intensity (a.u.).
“ATCATGATTGCATGATTGATTGCACATTTGCATCATTTCCCGGAGTCACCTAGTGCAG”: the binding signal was 63400 fluorescence intensity (a.u.).
The figure for “TATTAATTGGATAAAGTCATCTATATTAATGTGGATAATACGGAGTCACCTAGTGCAG” is 17600 fluorescence intensity (a.u.); for “ACCATCATCAATTGATAGTTCTTGTTTCTCTAGTAGTAAGCGGAGTCACCTAGTGCAG” it is 9360 fluorescence intensity (a.u.).
